Active and inactive are the calls of the source. A call without a number means that no potency is given here. The call rests on the fitted dose curve; in most records, active means well fitted activation curve with a large enough effect; inconclusive means small, poorly fitted or top-dose-only effect; inactive means flat fitted curve, though single readings scatter.
assay: Confirmation and Secondary Assay for Modulators of Hemoglobin Beta Chain Splicing at IVS2 705 locus (AID 930); conditions: HeLa EGFP-705 splicing reporter, GFP fluorescence, 48 h; series mostly up to 46.1 µM
Source text: NIH Chemical Genomics Center [NCGC] NIH Molecular Libraries Screening Centers Network [MLSCN] MLSCN Grant: 1 X01 MH080684-01 PI Name: Dr. Ryszard Kole NCGC Assay Overview: Modulation of Alternative Splicing as Therapy Abnormal splicing is associated with a number of diseases, including cancer and genetic diseases such as cystic fibrosis, muscular dystrophy and beta-thalassemia. Alteration of disease associated splicing patterns provides a promising target for treatment. […] Mutations in the second intron of the b-globin gene at positions 654 or 705 are clinically relevant and cause mis-splicing which results in an out of frame gene product. […] EGFP-705 HeLa Cells as screen system. HeLa cell lines were stably transfected with a construct in which the EGFP (enhanced green fluorescent protein) cDNA was interrupted by the second intron of the beta-globin gene (IVS2-705). The ISV2 intron contains mutations which cause mis-splicing of EGFP and premature termination of EGFP which results in a nonfluorescent protein product. […] Expression of the transgene was driven by the CMV promoter. We concluded that a low molecular weight compound, which restored correct splicing of intron 2 would also generate functional EGFP protein, resulting in a fluorescent signal. Thus, the HeLa cells that express the EGFP-705 construct can be used for validation of splice site specificity of compounds identified in primary screening of the ISV2 654 construct.
NCGC Assay Protocol Summary: Confirmatory Screening. Freshly thawed HeLa EGFP-705 cells were seeded in 5 ul of optimem media (Invitrogen) containing 2 % fetal calf serum (Hyclone) and 1x penicillin/streptomycin (Invitrogen) at a concentration of 500 cells per well in 1536-well plates. Cells were incubated overnight at 37C in 5% CO2. The next day, cells were treated with DMSO, 500 nM antisense ISV2 654 PNA control oligo, or library compound and allowed to grow at 37C in 5% CO2 for 2 days. The PNA oligo blocked the mutation site in the intron and allowed proper (wild type) splicing to occur, resulting in full length EGFP expression and also allowed for optimization of the assay parameters. Plates were read in the Acumen Explorer (TTP Labtech) using 488 nm laser excitation and 500-520 nm emission PMT filter in a 1 x 8 uM capture mode. Fluorescnet objects ranging in size from 5 to 250 uM were measured and the total peak GFP intensity for each well was used for data analysis. Keywords: Thalassemia, beta-thalassemia, beta-globin, EGFP, ISV2 654, ISV2 705, SSO, PNA, antisense, splicing, MLSMR, MLSCN, NIH Roadmap, qHTS, NCGC
Potency means the concentration at half of the fitted maximal effect.

Row | Structure (SMILES) | Potency
1 | CC(COc1ccccc1)NC(C)C(O)c1ccc(O)cc1 (stereo not given) | inactive
2 | CN(C)CCN(Cc1ccccc1)c1ccccn1 | inactive
3 | CCn1cc(C(=O)O)c(=O)c2cnc(N3CCNCC3)nc21 | inactive
4 | CC12CCC(CC1)C(C)(C)O2 | inactive
5 | CC(CN1c2ccccc2Sc2ccccc21)N(C)C (stereo not given) | inactive
6 | NCC(=O)CCC(=O)O | inactive
7 | Nc1ccc(S(=O)(=O)Nc2ccc(Cl)nn2)cc1 | inactive
8 | CCN(CC)CCCC(C)Nc1c2ccc(Cl)cc2nc2ccc(OC)cc12 (stereo not given) | 7.94 µM (active)
9 | Cn1cc[nH]c1=S | inactive
10 | CCN(CC)CCOC(=O)C1(C2CCCCC2)CCCCC1 | inactive
11 | c1ccc2c(CC3=NCCN3)cccc2c1 | inactive
12 | Cc1cc(CC(=O)O)n(C)c1C(=O)c1ccc(Cl)cc1 | inactive
13 | NC(=O)NC(=O)Cc1ccccc1 | inactive
14 | Oc1cccc(O)c1 | inactive
15 | CSc1ccc2c(c1)N(CCC1CCCCN1C)c1ccccc1S2 (stereo not given) | inactive
16 | O=c1cc[nH]c(=S)[nH]1 | inactive
17 | O=C1NS(=O)(=O)c2ccccc21 | inactive
18 | C=Cc1c(C)c2cc3[nH]c(cc4nc(cc5nc(cc1[nH]2)C(C)=C5CCC(=O)O)C(CCC(=O)O)=C4C)c(C)c3C=C | inactive
19 | CC(C)(C(=O)O)c1ccc(C(O)CCCN2CCC(C(O)(c3ccccc3)c3ccccc3)CC2)cc1 (stereo not given) | inactive
20 | NC(=O)N/N=C/c1ccc([N+](=O)[O-])o1 | inactive

Row | Structure (SMILES) | Potency
21 | CNCCC(Oc1ccc(C(F)(F)F)cc1)c1ccccc1 (stereo not given) | inactive
22 | CN(C)CCOC(C)(c1ccccc1)c1ccccn1 (stereo not given) | inactive
23 | CNCC(O)c1ccc(O)c(O)c1 (stereo not given) | inactive
24 | CCCCCCCCCCCCCCCCCCOCC(O)CO (stereo not given) | inactive
25 | CN(C)CCC=C1c2ccccc2CCc2ccccc21 | inactive
26 | CN(C)CCCN1c2ccccc2Sc2ccc(Cl)cc21 | inactive
27 | CCN(CC)CCNC(=O)c1cc(Cl)c(N)cc1OC | inactive
28 | CCCCN(CCCC)CCCOC(=O)c1ccc(N)cc1 | inactive
29 | O=C1c2c(O)cccc2Cc2cccc(O)c21 | inactive
30 | NS(=O)(=O)c1cc2c(cc1C(F)(F)F)NC(Cc1ccccc1)NS2(=O)=O (stereo not given) | inactive
31 | COC(=O)C1=C(C)NC(C)=C(C(=O)OC)C1c1ccccc1[N+](=O)[O-] | inactive
32 | Nc1ccc(S(=O)(=O)NC(=O)c2ccccc2)cc1 | inactive
33 | CN1CCOC(c2ccccc2)c2ccccc2C1 (stereo not given) | inactive
34 | CC1=C(CC(=O)O)c2cc(F)ccc2/C1=C\c1ccc(S(C)=O)cc1 (stereo not given) | inactive
35 | CC(CN(C)C)CN1c2ccccc2CCc2ccccc21 (stereo not given) | inactive
36 | Cc1c(Cl)cccc1Nc1ccccc1C(=O)O | inactive
37 | Cc1cc(N)c2ccccc2[n+]1CCCCCCCCCC[n+]1c(C)cc(N)c2ccccc21 | inactive
38 | Nc1ccc(S(=O)(=O)Nc2nccs2)cc1 | inactive
39 | CN(C)CC[C@@H](c1ccc(Cl)cc1)c1ccccn1 | inactive
40 | CC1(C)OC(=O)NC1=O | inactive

— PubChem BioAssay (NCATS)
